Measured values from the supplement of paper PMC10849652.
Of roughly 7,900 targets only a part is listed; those with a hit were picked by preference. About 0.6% of all pairs of compound and target were hits.

compound: O=C(CCCCCCC(=O)Nc1ccccc1)NO [vorinostat]; assay: log2 fold change, soluble protein after heating vs DMSO (PISA); higher = thermal stabilisation; K562 cells, 10 uM, 30 min; active = over 0.2 and 3.5 SD of the protein, either way, in both replicates (recomputed)
Method in brief: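 Soluble protein was quantified by TMTpro 16plex LC-MS/MS after channel sums were equalised. It was obtained as the supernatant after 21,000xg for 90 min from pooled aliquots of K562 cells (2×10^6 cells/mL, 10 μM compound, 30 min) heated for 3 min across 48°C-58°C and extracted in PBS with 0.5% NP-40 at 4°C. Thermal stability values are relative to control samples and come from duplicates. They are given as log2 fold changes.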

Chain of UniProt Q6Y7W6 (Q6Y7W6 whole entry, looked up): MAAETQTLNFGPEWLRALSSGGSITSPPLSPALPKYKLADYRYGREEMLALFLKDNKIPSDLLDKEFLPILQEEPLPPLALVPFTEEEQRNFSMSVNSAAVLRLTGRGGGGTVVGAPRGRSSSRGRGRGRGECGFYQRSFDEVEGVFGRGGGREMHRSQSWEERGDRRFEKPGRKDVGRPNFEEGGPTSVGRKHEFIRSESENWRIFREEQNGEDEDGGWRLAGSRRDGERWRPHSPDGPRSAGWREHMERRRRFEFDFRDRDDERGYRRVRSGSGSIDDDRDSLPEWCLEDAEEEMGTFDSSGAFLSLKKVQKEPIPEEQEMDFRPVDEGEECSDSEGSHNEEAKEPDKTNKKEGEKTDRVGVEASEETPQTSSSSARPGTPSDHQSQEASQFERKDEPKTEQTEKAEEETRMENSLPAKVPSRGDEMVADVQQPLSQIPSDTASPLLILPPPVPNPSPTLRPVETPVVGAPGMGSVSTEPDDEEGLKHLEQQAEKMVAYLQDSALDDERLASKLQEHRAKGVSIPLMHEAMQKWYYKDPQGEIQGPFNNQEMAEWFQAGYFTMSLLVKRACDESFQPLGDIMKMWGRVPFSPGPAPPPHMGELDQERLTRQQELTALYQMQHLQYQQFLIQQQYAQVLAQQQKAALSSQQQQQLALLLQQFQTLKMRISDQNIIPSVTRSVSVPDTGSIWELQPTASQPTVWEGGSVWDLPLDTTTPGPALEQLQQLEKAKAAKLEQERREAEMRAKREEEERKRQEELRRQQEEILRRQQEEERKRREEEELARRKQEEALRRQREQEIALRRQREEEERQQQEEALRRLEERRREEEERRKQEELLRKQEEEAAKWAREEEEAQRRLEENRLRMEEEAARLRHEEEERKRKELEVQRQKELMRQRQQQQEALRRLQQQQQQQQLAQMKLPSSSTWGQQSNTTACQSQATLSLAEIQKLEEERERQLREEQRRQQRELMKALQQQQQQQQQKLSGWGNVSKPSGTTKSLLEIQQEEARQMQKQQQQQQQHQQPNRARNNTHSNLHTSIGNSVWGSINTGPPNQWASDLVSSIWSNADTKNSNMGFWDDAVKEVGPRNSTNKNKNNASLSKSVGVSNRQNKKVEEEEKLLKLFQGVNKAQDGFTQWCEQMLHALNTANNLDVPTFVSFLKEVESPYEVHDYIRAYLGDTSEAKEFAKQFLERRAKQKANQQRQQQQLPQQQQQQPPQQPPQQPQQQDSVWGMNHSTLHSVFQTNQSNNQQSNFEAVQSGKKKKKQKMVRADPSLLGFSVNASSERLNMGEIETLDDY
Chain of UniProt P07686 (P07686 whole entry, looked up): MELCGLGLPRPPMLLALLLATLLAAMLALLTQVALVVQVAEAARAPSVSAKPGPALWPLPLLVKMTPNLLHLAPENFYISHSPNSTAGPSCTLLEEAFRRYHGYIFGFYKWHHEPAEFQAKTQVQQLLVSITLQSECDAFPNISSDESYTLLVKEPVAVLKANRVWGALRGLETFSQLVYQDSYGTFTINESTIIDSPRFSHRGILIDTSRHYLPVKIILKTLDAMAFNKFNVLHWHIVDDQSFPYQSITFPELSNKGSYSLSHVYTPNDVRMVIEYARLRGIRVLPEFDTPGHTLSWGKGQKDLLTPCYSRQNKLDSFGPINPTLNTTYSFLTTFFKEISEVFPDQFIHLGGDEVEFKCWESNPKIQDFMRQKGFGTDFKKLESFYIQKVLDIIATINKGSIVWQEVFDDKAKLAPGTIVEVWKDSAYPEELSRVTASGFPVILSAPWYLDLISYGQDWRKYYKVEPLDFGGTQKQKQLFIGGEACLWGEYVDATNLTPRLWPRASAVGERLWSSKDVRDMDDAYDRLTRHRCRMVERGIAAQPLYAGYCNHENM
Chain of UniProt Q00688 (Q00688 whole entry, looked up): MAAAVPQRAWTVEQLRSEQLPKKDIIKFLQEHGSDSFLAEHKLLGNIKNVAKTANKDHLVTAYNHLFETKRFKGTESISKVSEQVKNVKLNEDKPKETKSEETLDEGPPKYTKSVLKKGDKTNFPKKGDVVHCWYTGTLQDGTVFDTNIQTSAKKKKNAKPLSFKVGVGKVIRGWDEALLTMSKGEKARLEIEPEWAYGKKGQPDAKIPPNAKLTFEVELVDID
Chain of UniProt Q969S8 (Q969S8 whole entry, looked up): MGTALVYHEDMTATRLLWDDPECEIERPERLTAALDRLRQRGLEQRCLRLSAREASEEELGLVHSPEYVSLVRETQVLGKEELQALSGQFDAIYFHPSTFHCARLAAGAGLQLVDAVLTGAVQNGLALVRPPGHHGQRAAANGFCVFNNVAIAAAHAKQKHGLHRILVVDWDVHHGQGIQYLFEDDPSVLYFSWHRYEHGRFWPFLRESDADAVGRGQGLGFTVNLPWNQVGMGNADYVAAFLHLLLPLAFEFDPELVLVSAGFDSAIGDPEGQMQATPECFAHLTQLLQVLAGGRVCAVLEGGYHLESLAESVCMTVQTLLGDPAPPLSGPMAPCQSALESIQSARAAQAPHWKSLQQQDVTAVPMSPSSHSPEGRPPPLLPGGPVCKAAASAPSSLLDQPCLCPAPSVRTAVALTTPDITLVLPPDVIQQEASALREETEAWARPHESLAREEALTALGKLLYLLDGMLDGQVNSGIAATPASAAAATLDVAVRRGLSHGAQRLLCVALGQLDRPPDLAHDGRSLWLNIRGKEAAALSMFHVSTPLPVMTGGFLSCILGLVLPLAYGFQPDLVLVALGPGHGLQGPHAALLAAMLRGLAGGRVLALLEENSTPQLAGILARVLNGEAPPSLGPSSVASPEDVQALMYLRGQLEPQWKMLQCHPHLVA
Chain of UniProt Q9UK97 (Q9UK97 whole entry, looked up): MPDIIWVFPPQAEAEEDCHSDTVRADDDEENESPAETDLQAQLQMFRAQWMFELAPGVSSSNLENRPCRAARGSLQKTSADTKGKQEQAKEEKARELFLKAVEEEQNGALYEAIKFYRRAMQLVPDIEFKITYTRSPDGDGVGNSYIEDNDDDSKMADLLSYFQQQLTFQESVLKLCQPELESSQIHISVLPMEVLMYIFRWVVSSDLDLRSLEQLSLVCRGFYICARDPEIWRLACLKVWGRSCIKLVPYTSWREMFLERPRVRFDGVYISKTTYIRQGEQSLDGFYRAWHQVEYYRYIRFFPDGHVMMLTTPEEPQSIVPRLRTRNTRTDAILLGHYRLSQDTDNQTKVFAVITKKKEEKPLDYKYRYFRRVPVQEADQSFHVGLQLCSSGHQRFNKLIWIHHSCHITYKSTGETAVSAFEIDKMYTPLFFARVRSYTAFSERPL
Chain of UniProt Q9Y248 (Q9Y248 whole entry, looked up): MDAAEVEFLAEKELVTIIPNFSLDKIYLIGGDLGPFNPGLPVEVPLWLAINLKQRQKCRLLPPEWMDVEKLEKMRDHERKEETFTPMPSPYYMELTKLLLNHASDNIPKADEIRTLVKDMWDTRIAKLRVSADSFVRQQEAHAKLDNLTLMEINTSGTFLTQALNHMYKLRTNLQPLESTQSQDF
Chain of UniProt Q92664 (Q92664 whole entry, looked up): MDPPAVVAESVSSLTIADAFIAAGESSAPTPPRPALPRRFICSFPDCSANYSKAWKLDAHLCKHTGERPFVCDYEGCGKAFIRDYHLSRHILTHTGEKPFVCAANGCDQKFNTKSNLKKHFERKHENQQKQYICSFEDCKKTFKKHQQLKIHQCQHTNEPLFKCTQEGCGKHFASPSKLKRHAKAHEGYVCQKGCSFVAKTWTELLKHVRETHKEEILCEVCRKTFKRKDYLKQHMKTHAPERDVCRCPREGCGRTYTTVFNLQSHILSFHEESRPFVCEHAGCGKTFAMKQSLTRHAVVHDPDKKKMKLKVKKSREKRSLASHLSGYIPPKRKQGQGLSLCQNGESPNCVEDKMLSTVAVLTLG
Chain of UniProt Q02790 (Q02790 whole entry, looked up): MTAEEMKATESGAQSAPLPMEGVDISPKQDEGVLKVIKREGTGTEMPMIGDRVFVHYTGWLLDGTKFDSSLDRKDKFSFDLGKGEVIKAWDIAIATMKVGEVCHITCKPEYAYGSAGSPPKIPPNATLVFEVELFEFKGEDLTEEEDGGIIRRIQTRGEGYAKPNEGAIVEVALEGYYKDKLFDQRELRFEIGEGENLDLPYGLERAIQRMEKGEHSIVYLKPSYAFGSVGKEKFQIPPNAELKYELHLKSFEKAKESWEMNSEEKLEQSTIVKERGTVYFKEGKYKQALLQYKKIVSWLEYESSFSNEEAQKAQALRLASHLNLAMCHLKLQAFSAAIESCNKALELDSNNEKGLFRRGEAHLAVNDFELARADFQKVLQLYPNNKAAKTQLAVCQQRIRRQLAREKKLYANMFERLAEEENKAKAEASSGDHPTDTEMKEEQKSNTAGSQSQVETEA
Chain of UniProt Q9BVP2 (Q9BVP2 whole entry, looked up): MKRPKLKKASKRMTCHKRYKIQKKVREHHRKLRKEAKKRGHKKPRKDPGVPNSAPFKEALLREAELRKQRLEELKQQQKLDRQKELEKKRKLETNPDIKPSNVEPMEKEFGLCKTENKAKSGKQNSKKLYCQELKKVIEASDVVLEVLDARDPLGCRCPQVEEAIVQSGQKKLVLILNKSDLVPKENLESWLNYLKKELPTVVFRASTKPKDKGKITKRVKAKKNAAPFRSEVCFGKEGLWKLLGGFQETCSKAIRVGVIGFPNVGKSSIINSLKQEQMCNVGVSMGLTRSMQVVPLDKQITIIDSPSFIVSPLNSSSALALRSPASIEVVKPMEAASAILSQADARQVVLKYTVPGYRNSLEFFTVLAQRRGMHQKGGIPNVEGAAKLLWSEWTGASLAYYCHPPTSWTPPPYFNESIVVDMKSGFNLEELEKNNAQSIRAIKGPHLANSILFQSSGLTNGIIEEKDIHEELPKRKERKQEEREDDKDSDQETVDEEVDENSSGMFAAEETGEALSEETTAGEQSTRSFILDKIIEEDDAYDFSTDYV
Chain of UniProt P30711 (P30711 whole entry, looked up): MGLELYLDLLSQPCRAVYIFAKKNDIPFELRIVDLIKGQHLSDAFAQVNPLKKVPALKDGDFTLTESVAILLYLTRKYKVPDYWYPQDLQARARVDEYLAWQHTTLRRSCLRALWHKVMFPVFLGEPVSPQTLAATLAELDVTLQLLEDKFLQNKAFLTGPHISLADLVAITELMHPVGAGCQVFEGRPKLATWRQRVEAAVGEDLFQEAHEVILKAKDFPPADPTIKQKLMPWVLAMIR

Target | log2 fold change
GABPA (UniProt Q06546) | 0.138 (inactive)
FRA10AC1 isoform 3 (UniProt Q70Z53) | 0.065 (inactive)
GINS2 (UniProt Q9Y248) | -0.01 (inactive)
GNAS (UniProt Q5JWF2) | -0.022 (inactive)
GYS1 (UniProt P13807) | -0.125 (inactive)
HEXB (UniProt P07686) | -0.042 (inactive)
HDAC1 (UniProt Q13547) | 1.79 (active)
FKBP4 (UniProt Q02790) | 0.035 (inactive)
GATD1 (UniProt Q8NB37) | -0.018 (inactive)
GSTT1 (UniProt P30711) | -0.022 (inactive)
HDAC10 (UniProt Q969S8) | 0.208 (inactive)
GPD1 (UniProt P21695) | -0.035 (inactive)
FKBP3 (UniProt Q00688) | 0.007 (inactive)
HDAC7 isoform 5 (UniProt Q8WUI4) | 0.027 (inactive)
FBXO9 (UniProt Q9UK97) | 0.109 (inactive)
GOPC (UniProt Q9HD26) | -0.038 (inactive)
GNL3 (UniProt Q9BVP2) | -0.131 (inactive)
GIGYF2 (UniProt Q6Y7W6) | 0.103 (inactive)
GSTP1 (UniProt P09211) | -0.012 (inactive)
GNL1 (UniProt P36915) | 0.008 (inactive)
GTF3A (UniProt Q92664) | 0.026 (inactive)
GEMIN2 (UniProt O14893) | 0.102 (inactive)
FUT8 (UniProt Q9BYC5) | -0.001 (inactive)
GLCCI1 (UniProt Q86VQ1) | 0.158 (inactive)
